Measured values as given in PubChem BioAssay (NCI).
The panel holds about 83,000 compounds, 20% with a hit somewhere; the sample as a whole holds those more often.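 Single-concentration screen, 48 h exposure, 96-well plates. Endpoint: percent growth. Below 10 = active.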 The source made the active and inactive calls.

What was measured:
Assay in all cases: NCI-60 one-dose screen, 48 h (100 = growth as untreated, 0 = no growth, -100 = all killed)
Settings in all cases: 10 µM unless noted
[1] = tested on: SK-MEL-2 melanoma
[2] = tested on: EKVX NSCLC
[3] = tested on: SN12C renal
[4] = tested on: UO-31 renal
[5] = tested on: TK-10 renal
[6] = tested on: ACHN renal
[7] = tested on: CAKI-1 renal
[8] = tested on: CCRF-CEM leukemia
[9] = tested on: MOLT-4 leukemia
[10] = tested on: SR leukemia
[11] = tested on: RPMI-8226 leukemia
[12] = tested on: OVCAR-5 ovarian
[13] = tested on: OVCAR-4 ovarian
[14] = tested on: SK-OV-3 ovarian
[15] = tested on: IGROV1 ovarian
[16] = tested on: OVCAR-3 ovarian
[17] = tested on: HS 578T breast
[18] = tested on: NCI/ADR-RES ovarian
[19] = tested on: A498 renal
[20] = tested on: OVCAR-8 ovarian

Measured: growth

CCNCCCn1c2c(c3ccc(Cl)cc3c1=O)C(=O)c1cc(OC)cnc1-2
inactive: [1] 77.1% | [2] 53.4% | [3] 27.6% | [4] 10.3% | [5] 39.9% | [7] 39.9% | [13] 52.2% | [15] 44.7% | [16] 39.1% | [17] 58.8% | [18] 35.5%
active: [6] 8.64% | [8] -37.3% | [9] -34% | [10] -63.6% | [11] -48.8% | [12] -11.9% | [14] -11%

CCN(CC)c1ccc(/C=C2/NC(=O)NC2=O)cc1
inactive: [3] 55.9% | [4] 53.5% | [5] 49.5% | [6] 71.4% | [7] 39% | [19] 23.8% | [11] 74.1% | [20] 79.9% | [12] 33.2% | [13] 77% | [14] 33.7% | [15] 46.7% | [16] 19.3%
active: [1] 8.13% | [2] 1.53% | [17] -2.99% | [18] -31.9%

Cc1c(C(=O)CCl)c(=O)n(-c2ccccc2)n1C
inactive: [1] 71.4% | [2] 76.8% | [3] 86% | [4] 64.2% | [5] 40.1% | [6] 47% | [7] 29.8% | [19] 77.4% | [9] 24.8% | [10] 20.1% | [20] 72.3% | [12] 94.5% | [14] 103% | [15] 48.6% | [16] 18.4% | [17] 57.5% | [18] 83.3%

CCOC(=O)c1ccc2c(c1)[n+](=O)c(C(=O)c1ccc3ccccc3c1)c(C(F)(F)F)n2[O-]
active: [1] -83.5% | [2] -56.8% | [3] -99.2% | [4] -96% | [5] -89.7% | [6] -100% | [7] -93.8% | [19] -62.4% | [20] 3.25% | [12] -98.5% | [13] -65.8% | [14] -100% | [15] -82.9% | [16] -99.6% | [17] -45.7% | [18] -86.4%

C=C(C)[C@@H]1CC[C@]2(C(=O)NS(=O)(=O)c3ccccc3)CC[C@]3(C)[C@H](CC[C@@H]4[C@@]5(C)CC[C@H](OC(=O)NS(=O)(=O)c6ccccc6)C(C)(C)[C@@H]5CC[C@]43C)[C@@H]12
inactive: [2] 27.5% | [3] 13% | [5] 24% | [6] 14.6% | [7] 24.8% | [20] 18.4% | [12] 15.5% | [13] 38.1% | [14] 29.7% | [15] 17.6% | [17] 14.5% | [18] 17.1%
active: [1] -6.1% | [4] 8.04% | [19] -2.66% | [11] -55.3% | [16] -31.3%

COc1ccc(/C=C(\C#N)c2cc(OC)c(OC)c(OC)c2)cc1
active: [19] 7.06% | [9] 8.39% | [14] -6.74% | [16] -25.1% | [18] 2.63%
inactive: [1] 64.7% | [2] 54.7% | [3] 27.9% | [4] 28.5% | [5] 74.1% | [6] 24.7% | [8] 14.9% | [10] 12.1% | [11] 12.3% | [20] 15.6% | [12] 38.6% | [13] 35.4% | [15] 17.9% | [17] 36%

COc1ccc(C(=O)C(CN(C)C)c2ccc(OC)cc2)cc1 (stereo not drawn)
active: [8] 3.8% | [10] 0.837% | [11] 1.35% | [16] -4.36%
inactive: [1] 75.1% | [2] 90.7% | [3] 62.5% | [4] 67.9% | [5] 52% | [6] 54.1% | [19] 64.4% | [9] 52.9% | [20] 42.2% | [12] 94.8% | [13] 73.1% | [14] 98.8% | [15] 86.9% | [17] 92.2% | [18] 67.3%

O=[N+]([O-])c1ccc(SSc2ccc([N+](=O)[O-])cc2Cl)c(Cl)c1
inactive: [1] 104% | [2] 87.9% | [3] 93.4% | [4] 64.7% | [5] 105% | [6] 97.7% | [19] 22.7% | [8] 98.9% | [9] 78.1% | [10] 84.5% | [11] 80% | [20] 100% | [12] 126% | [13] 83% | [14] 104% | [15] 69.6% | [16] 101% | [17] 90.5%

Nc1cc(C(=O)O)cc(C(=O)O)c1
inactive: [1] 89.6% | [2] 105% | [3] 96.3% | [4] 84.8% | [5] 101% | [6] 109% | [7] 104% | [19] 98% | [9] 90.1% | [10] 75.3% | [20] 99.3% | [12] 105% | [14] 97% | [15] 102% | [16] 123% | [17] 113% | [18] 112%
